The full list was thinned out, with hits kept by preference.
GluA2 TARP mod: modulators of GluA2-stargazin AMPA receptor complexes, primary screen, cell-based, membrane potential dye. 40,000 tested, 3.5% active. AID 1259245, 2017. HEK293 GluA2+stargazin, membrane potential dye (FDSS), glutamate EC50; hits were called plate by plate, in both directions. calls only at 30 µM;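 active = any of four per-well response measures lying three or more SD from its plate-wide compound average, in either direction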
GIRK2 act: activators of NPY4-receptor-primed GIRK2 channels, summary, cell-based, HEK293, thallium flux; HEK293 GIRK2/NPY4 cells, thallium flux fluorescence; activation (% efficacy), % for hits at 37.5 µM; 34,000 tested, under 10 active; AID 1259324, 2017;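 active = primary screen hit, no activity in plain HEK293 cells, and in GIRK2-only cells above 5% efficacy rising with concentration; inactive = the rest, including fluorescent compounds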;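 note: efficacy is normalized control-subtracted fluorescence 15 s after thallium addition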
Target sequence (P48051 whole entry, looked up): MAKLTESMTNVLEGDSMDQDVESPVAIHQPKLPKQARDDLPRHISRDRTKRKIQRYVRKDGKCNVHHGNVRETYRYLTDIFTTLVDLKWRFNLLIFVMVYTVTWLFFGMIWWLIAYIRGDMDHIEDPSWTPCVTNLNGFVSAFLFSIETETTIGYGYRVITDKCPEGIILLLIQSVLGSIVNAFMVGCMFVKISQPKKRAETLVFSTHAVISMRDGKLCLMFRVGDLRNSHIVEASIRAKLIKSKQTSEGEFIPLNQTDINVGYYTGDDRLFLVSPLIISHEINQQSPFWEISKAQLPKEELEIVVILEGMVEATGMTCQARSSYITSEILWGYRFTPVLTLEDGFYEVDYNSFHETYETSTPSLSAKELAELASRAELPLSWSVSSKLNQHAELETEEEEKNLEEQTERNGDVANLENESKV
An asterisk follows results filed as active; i = inactive; . = no result given; + = active, no number; ! = not active in a repeat.

SMILES	GluA2 TARP mod	GIRK2 act
CN1CCN(c2nnnc3c2cnn3-c2ccccc2)CC1	i	i
CC(c1ccccc1)n1c(C2CC(=O)N(Cc3ccccc3)C2)nc2ccccc21 (stereo not drawn)	+	.
CC(O)CNC(=O)c1cc2c(=O)n(C)c(=O)n(C)c2s1 (stereo not drawn)	i	i
O=C(CSc1nccn1C1CCCC1)NC1CCCC1	i	i
Cc1cccc(-n2nnnc2SC(C)C(=O)Nc2cc(C)on2)c1 (stereo not drawn)	i	.
CNc1oc(-c2ccc(S(=O)(=O)N3CCC(C)CC3)cc2)nc1C#N	i	i
Cn1cc(/C=C2\SC(=O)N(CCC(=O)O)C2=O)c2ccccc21	i	.
O=C(NCCc1cccs1)c1nnn(-c2ccccc2Cl)c1-c1ccncc1	+	i
O=c1ccc(-c2cccs2)nn1CCCNS(=O)(=O)c1cccc(C(F)(F)F)c1	+	i
COc1cc(OC)cc(C(=O)N2CCN(c3ccc(-c4ccncc4)nn3)CC2)c1	+	i
CC(C)Cn1c(=O)c2nscc2n(CC(=O)N2CCN(c3ccccc3)CC2)c1=O	i	i
COCCn1c(C(=O)Nc2ccc(F)c(Cl)c2)cc2c(=O)n(C)c(=O)n(C)c21	+	i
COc1cc(/C=C2\Oc3cc(OCC(=O)OCc4ccccc4)ccc3C2=O)cc(OC)c1OC	i	.
COc1cccc(C(CNC(=O)COc2ccccc2)N2CCOCC2)c1 (stereo not drawn)	+	i
Cc1cc(Nc2ccncc2)n2nc(C)c(-c3ccccc3Cl)c2n1	i	i
COCCNC(=O)Cc1cc(-c2ccccc2)on1	.	i
Cc1nn(C2CCS(=O)(=O)C2)c(C)c1CC(=O)NCc1ccccc1Cl (stereo not drawn)	i	i
COc1cc(C(C)=O)ccc1OCC(O)CN1CCN(c2cccc(C)c2C)CC1 (stereo not drawn)	i	.
COc1coc(C(=O)Nc2nc3ccc([N+](=O)[O-])cc3s2)cc1=O	+	i
COc1ccccc1-c1cnn2c(Nc3ccccc3)cc(C)nc12	i	i
CC(C)c1ccc(C(=O)Cn2nc(-c3ccco3)c3sc(N4CCCCC4)nc3c2=O)cc1	i	i
CC(=O)c1cccc(NC(=O)CCc2csc(NS(=O)(=O)c3ccccc3)n2)c1	+	i
O=[N+]([O-])c1cc(/C=C/c2ccc3cccc(O)c3n2)ccc1O	+	.
CC1CCN(C(=O)CSc2ccnc3c2c(=O)n(C)c(=O)n3C)CC1	i	.
Nc1nc2ccc(S(=O)(=O)N3CCCCC3)cc2s1	+	i
SMILES	GluA2 TARP mod	GIRK2 act
O=C(NCC(O)(c1cccs1)C1CC1)c1ccco1 (stereo not drawn)	i	i
O=S(=O)(Cc1ccccc1)NCC(c1ccco1)N1CCOCC1 (stereo not drawn)	i	i
Cc1c(Cl)cccc1NC(=O)c1ccc(=O)n(Cc2cccc([N+](=O)[O-])c2)c1	i	i
COc1ccc(SCC(=O)Nc2nnc(-c3cccs3)o2)cc1	i	.
Cn1nc(C2CCN(C(=O)Cn3cccc3)CC2)n(C2CCCC2)c1=O	i	i
O=C(NCC(c1cccc2ccccc12)N1CCOCC1)c1ccc(Br)o1 (stereo not drawn)	+	i
O=C(Cc1ccccc1)NCCS(=O)(=O)N1CCN(Cc2ccccc2)CC1	i	i
COC(=O)c1scc(-c2ccccc2)c1S(=O)(=O)N1CCN(c2ncccn2)CC1	i	.
O=C(C1c2ccccc2Oc2ccccc21)N1CCN(c2ccc(-c3ccncc3)nn2)CC1	+	i
O=C(N1CCOC(c2ccc(C(F)(F)F)cc2)C1)C1(c2ccc(F)cc2)CC1 (stereo not drawn)	.	i
O=C(Nc1ccc2c(c1)CN(C(=O)c1cccs1)CC2)c1ccc2nsnc2c1	i	i
COc1ccc(-c2ccc(C#N)c(SCc3ccc(C#N)cc3)n2)cc1	i	i
O=C(c1cccs1)N(Cc1ccsc1)Cc1ccccn1	.	i
O=C(Cc1ccc(NC(=O)c2ccc(Br)cc2)cc1)NCC(F)(F)F	.	i
COc1ccc(Br)c(C(=O)Nc2ccc(CC(=O)NCC(F)(F)F)cc2)c1	.	i
CC(NC(=O)c1ccc(S(=O)(=O)N2CCOCC2)o1)c1ccccc1 (stereo not drawn)	i	i
NC(=O)C1CCN(C(=O)Cc2cc(-c3cc4ccccc4o3)on2)CC1	+	i
Cc1nc(NCC2CCCO2)nc(NC2CCCCC2)c1[N+](=O)[O-] (stereo not drawn)	+	i
CCOc1ccc(Cl)cc1S(=O)(=O)N1CCCC(C)C1 (stereo not drawn)	+	.
CCSc1ccc(CC(=O)Nc2nc(-c3ccccn3)cs2)cc1	i	.
COc1ccc(OCC(=O)Nc2ccc(CC(=O)N3CCOCC3)cc2)cc1	+	i
COc1cc(NC(=O)c2ccc(S(=O)(=O)c3ccc(C)c(C)c3)nc2)cc(OC)c1OC	i	i
Cc1cc(=O)[nH]c(SCC(=O)N2CCN(C(c3ccccc3)c3ccccc3)CC2)n1	i	.
O=C(Nc1ccc(F)c(C(F)(F)F)c1)C1CN(C(=O)c2cccs2)C1	i	i
O=C(NCC1(O)CCc2ccccc21)Nc1cccc(C(F)(F)F)c1 (stereo not drawn)	+	i
SMILES	GluA2 TARP mod	GIRK2 act
Cc1c(NS(=O)(=O)c2cccc(S(C)(=O)=O)c2)c(=O)n(-c2ccccc2)n1C	.	i
CCOc1ccccc1NC(=O)Cn1c(=O)n(C(C)C)c(=O)c2nscc21	+	i
O=C(CSc1cc(N2CCOCC2)ncn1)Nc1cc(C(F)(F)F)ccc1Cl	i	i
CN1CCN(n2c3c(c(SCC(=O)Nc4cccc5ccccc45)nc2=O)CCC3)CC1	i	i
O=C(Nc1cccc(C(F)(F)F)c1)C1CC(=O)N(c2ccc(F)cc2)C1 (stereo not drawn)	+	.
Cc1cc(NC(=O)c2ncccn2)no1	.	i
Cc1ccccc1Cn1c(C2CC(=O)N(C(C)(C)C)C2)nc2ccccc21 (stereo not drawn)	+	.
O=C(CS(=O)(=O)Cc1ccccc1)Nc1ccc2c3c(cccc13)CC2	i	i
CCN(CC)CCn1c(SCC#N)nc2cc(C(=O)OC)ccc2c1=O	+!	i
CCS(=O)(=O)c1ccc(CC(=O)N2CCN(c3nc4c(C)ccc(Cl)c4s3)CC2)cc1	+	.
COc1ccc(C)cc1NC(=O)CCCn1nc(-c2ccc(C)cc2)ccc1=O	i	i
COc1ccc(S(=O)(=O)/N=C2/C=C(Nc3ccc(C)cc3)C(=O)c3ccccc32)cc1	+	.
COc1cccc(C(CNC(=O)c2cccc3ccccc23)N2CCOCC2)c1 (stereo not drawn)	+	.
COc1ccc(CC(=O)Nc2cc(C3CC3)nn2-c2nc(C(C)C)cc(=O)[nH]2)cc1OC	i	i
Cc1ccc(OCC(=O)NCC(c2cccc3ccccc23)N2CCOCC2)cc1 (stereo not drawn)	i	i
COc1ccc(-n2nc3c(c2NC(=O)C(=O)N2CCCCC2)CS(=O)(=O)C3)cc1	i	i
COc1ccc(Cl)cc1NC(=O)C(=O)NCC(c1cccs1)N(C)C (stereo not drawn)	+	i
CC(=O)OC(COc1ccc(N(C)C(C)=O)cc1)Cn1c2ccccc2c2ccccc21 (stereo not drawn)	+	i
CC1CN(C(=O)CSc2ccnc3c2c(=O)n(C)c(=O)n3C)CC(C)O1 (stereo not drawn)	+	i
CC(C)NC(=O)N1CCCC(c2nnc(Cc3ccccc3)s2)C1 (stereo not drawn)	i	i
CCCOc1ccc(CNC(=O)c2ccc3c(=O)n4c(nc3c2)SCCC4)cc1	i	i
COc1cc(OC)cc(C(=O)Nc2nnc(-c3ccc(C)cc3C)o2)c1	+	.

Bioassay records (PubChem BioAssay)
